In PMC12864922, “TDP-43 directly inhibits mRNA accumulation in neurites through modulation of mRNA stability”:
Whole data set: some 9,900 sequences, median “r (bound/input frequency ratio)” near 0.7, cut for the highest 2% near 6.5. What follows is part of a selection rich in the highest values, with near analogues and random picks from the rest.

B1: ENSMUSG00000061578.87|Ksr2 (ssRNA)
RNA: GGGAGUUCUACAGUCCGACGAUCGCUUCGAUAUCCGCAUGCUAGGGUUAAACUUGCAAACAUCUGAUUUUAGAGGUCCCAUUCCAAGAUGGAAGUCACCGGUUGCCGCUGAGCACACAAUUCUGAAGGACAGUAGGCAGUCCUGCAGGUCUUUUUUAGCACAGGGCCUCUCUGGGGACCAGUCCCUGGCCUUCACCCUUCUCCCAUUUUGUAAGAACACUGUUCUAACUCACCUCAUGCCCACGCUACCCUGGGCAACUGGAGAACACCAUAGCGUUUCAGCUGAUGUGACAUUUGGUGUGACCUCUUGCGGUCGCACUAGUGUGGAAUUCUCGGGUGUCAAGG
B2: ENSMUSG00000058297.289|Spock2|107:112 (ssRNA)
RNA: GGGAGUUCUACAGUCCGACGAUCGCUUCGAUAUCCGCAUGCUAAGAGAGAGAGAGAGAGAGAGAGAGAAAGAGAGAGAGAAUGAGAGAGAAUGAGAGAGAGAAUACCCGAGGGCCACCCUGAUGCCCAGGAAGAGUGAGGGCAGCCCCCACACACGUGGAAGAGGCUGGGCAGCUAGCUACUGGGGACCUUGUGCUGAGGCUUCCAGGACAAAGCCCCAGUCUGGCUCUCCCCCAGCCUCUCAGGGGCACUGGCUGGUCACAUCCACUGAGUAUUGAUCGGUUGGACUUUAGGGAAGAGCCUCCUCUUGCGGUCGCACUAGUGUGGAAUUCUCGGGUGUCAAGG
B3: ENSMUSG00000058297.295|Spock2|71:76 (ssRNA)
RNA: GGGAGUUCUACAGUCCGACGAUCGCUUCGAUAUCCGCAUGCUAAAUGAGAGAGAAUGAGAGAGAGAAUACCCGAGGGCCACCCUGAUGCCCAGGAAGAGUGAGGGCAGCCCCCACACACGUGGAAGAGGCUGGGCAGCUAGCUACUGGGGACCUUGUGCUGAGGCUUCCAGGACAAAGCCCCAGUCUGGCUCUCCCCCAGCCUCUCAGGGGCACUGGCUGGUCACAUCCACUGAGUAUUGAUCGGUUGGACUUUAGGGAAGAGCCUCCUCCUUCCCAUUCCUUUCUGCCACCCUGGAAUGGCCCUCUUGCGGUCGCACUAGUGUGGAAUUCUCGGGUGUCAAGG
B4: ENSMUSG00000058297.287|Spock2|119:124 (ssRNA)
RNA: GGGAGUUCUACAGUCCGACGAUCGCUUCGAUAUCCGCAUGCUAAGAGAGAGAGAGAGAGAGAGAGAGAGAGAGAGAGAGAAAGAGAGAGAGAAUGAGAGAGAAUGAGAGAGAGAAUACCCGAGGGCCACCCUGAUGCCCAGGAAGAGUGAGGGCAGCCCCCACACACGUGGAAGAGGCUGGGCAGCUAGCUACUGGGGACCUUGUGCUGAGGCUUCCAGGACAAAGCCCCAGUCUGGCUCUCCCCCAGCCUCUCAGGGGCACUGGCUGGUCACAUCCACUGAGUAUUGAUCGGUUGGACUUUACUCUUGCGGUCGCACUAGUGUGGAAUUCUCGGGUGUCAAGG
B5: ENSMUSG00000058297.298|Spock2|53:58 (ssRNA)
RNA: GGGAGUUCUACAGUCCGACGAUCGCUUCGAUAUCCGCAUGCUAAGAGAAUACCCGAGGGCCACCCUGAUGCCCAGGAAGAGUGAGGGCAGCCCCCACACACGUGGAAGAGGCUGGGCAGCUAGCUACUGGGGACCUUGUGCUGAGGCUUCCAGGACAAAGCCCCAGUCUGGCUCUCCCCCAGCCUCUCAGGGGCACUGGCUGGUCACAUCCACUGAGUAUUGAUCGGUUGGACUUUAGGGAAGAGCCUCCUCCUUCCCAUUCCUUUCUGCCACCCUGGAAUGGCCACCUUAAUCGUCAUCUCCCUCUUGCGGUCGCACUAGUGUGGAAUUCUCGGGUGUCAAGG
B6: ENSMUSG00000058297.293|Spock2|83:88 (ssRNA)
RNA: GGGAGUUCUACAGUCCGACGAUCGCUUCGAUAUCCGCAUGCUAAAAGAGAGAGAGAAUGAGAGAGAAUGAGAGAGAGAAUACCCGAGGGCCACCCUGAUGCCCAGGAAGAGUGAGGGCAGCCCCCACACACGUGGAAGAGGCUGGGCAGCUAGCUACUGGGGACCUUGUGCUGAGGCUUCCAGGACAAAGCCCCAGUCUGGCUCUCCCCCAGCCUCUCAGGGGCACUGGCUGGUCACAUCCACUGAGUAUUGAUCGGUUGGACUUUAGGGAAGAGCCUCCUCCUUCCCAUUCCUUUCUGCCACCUCUUGCGGUCGCACUAGUGUGGAAUUCUCGGGUGUCAAGG
B7: ENSMUSG00000058297.288|Spock2|113:118 (ssRNA)
RNA: GGGAGUUCUACAGUCCGACGAUCGCUUCGAUAUCCGCAUGCUAAGAGAGAGAGAGAGAGAGAGAGAGAGAGAGAAAGAGAGAGAGAAUGAGAGAGAAUGAGAGAGAGAAUACCCGAGGGCCACCCUGAUGCCCAGGAAGAGUGAGGGCAGCCCCCACACACGUGGAAGAGGCUGGGCAGCUAGCUACUGGGGACCUUGUGCUGAGGCUUCCAGGACAAAGCCCCAGUCUGGCUCUCCCCCAGCCUCUCAGGGGCACUGGCUGGUCACAUCCACUGAGUAUUGAUCGGUUGGACUUUAGGGAAGCUCUUGCGGUCGCACUAGUGUGGAAUUCUCGGGUGUCAAGG
B8: ENSMUSG00000058297.296|Spock2|65:70 (ssRNA)
RNA: GGGAGUUCUACAGUCCGACGAUCGCUUCGAUAUCCGCAUGCUAAGAGAAUGAGAGAGAGAAUACCCGAGGGCCACCCUGAUGCCCAGGAAGAGUGAGGGCAGCCCCCACACACGUGGAAGAGGCUGGGCAGCUAGCUACUGGGGACCUUGUGCUGAGGCUUCCAGGACAAAGCCCCAGUCUGGCUCUCCCCCAGCCUCUCAGGGGCACUGGCUGGUCACAUCCACUGAGUAUUGAUCGGUUGGACUUUAGGGAAGAGCCUCCUCCUUCCCAUUCCUUUCUGCCACCCUGGAAUGGCCACCUUACUCUUGCGGUCGCACUAGUGUGGAAUUCUCGGGUGUCAAGG
B9: ENSMUSG00000058297.290|Spock2|101:106 (ssRNA)
RNA: GGGAGUUCUACAGUCCGACGAUCGCUUCGAUAUCCGCAUGCUAAGAGAGAGAGAGAGAGAGAAAGAGAGAGAGAAUGAGAGAGAAUGAGAGAGAGAAUACCCGAGGGCCACCCUGAUGCCCAGGAAGAGUGAGGGCAGCCCCCACACACGUGGAAGAGGCUGGGCAGCUAGCUACUGGGGACCUUGUGCUGAGGCUUCCAGGACAAAGCCCCAGUCUGGCUCUCCCCCAGCCUCUCAGGGGCACUGGCUGGUCACAUCCACUGAGUAUUGAUCGGUUGGACUUUAGGGAAGAGCCUCCUCCUUCUCUUGCGGUCGCACUAGUGUGGAAUUCUCGGGUGUCAAGG

target: TDP-43 (Homo sapiens, UniProt Q13148 1-414); test: RNA Bind-n-Seq with designed 260-mer pool; 25 mM Tris-HCl, 150 mM KCl, 3 mM MgCl2, BSA (printed 500 mg/mL), 20 units/mL SUPERase IN; pH not stated; 500 nM RNA pool, 1 h, 4 C; TDP-43 5, 50, 500 nM; high values mean tight binding; details: protein: recombinant; tags: SBP (GST cleaved off with PreScission; pGEX-GST-SBP)
Outline: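 The incubation lasted 1 h at 4 °C and used 500 nM of an in vitro-transcribed 260-nt 3′ UTR oligo pool with recombinant SBP-tagged TDP-43 at 5, 50 or 500 nM immobilized on streptavidin beads. It took place in 25 mM Tris-HCl, 150 mM KCl, 3 mM MgCl2, BSA and SUPERase IN. Bound RNA was washed, eluted with biotin, converted to cDNA, PCR-amplified and sequenced to give R, each oligo's normalized abundance in the bound sample divided by that in input. Two independent protein batches provided the duplicates.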

Sequence of TDP-43 (Q13148 whole entry): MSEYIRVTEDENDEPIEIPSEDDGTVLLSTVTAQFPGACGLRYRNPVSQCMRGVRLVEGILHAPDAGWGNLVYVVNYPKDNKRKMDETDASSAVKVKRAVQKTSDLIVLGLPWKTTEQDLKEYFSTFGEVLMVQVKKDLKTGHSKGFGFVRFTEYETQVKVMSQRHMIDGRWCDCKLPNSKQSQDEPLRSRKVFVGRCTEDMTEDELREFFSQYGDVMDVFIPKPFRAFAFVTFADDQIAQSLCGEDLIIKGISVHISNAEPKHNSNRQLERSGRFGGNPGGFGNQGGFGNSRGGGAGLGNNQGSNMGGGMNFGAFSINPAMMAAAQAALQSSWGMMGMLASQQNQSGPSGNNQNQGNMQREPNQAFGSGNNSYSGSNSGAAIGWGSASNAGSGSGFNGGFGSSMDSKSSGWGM

| Binder | binding signal |
| --- | --- |
| B1 | 0.338 R (bound/input frequency ratio) |
| B2 | 7.59 R (bound/input frequency ratio) |
| B3 | 3.59 R (bound/input frequency ratio) |
| B4 | 7.84 R (bound/input frequency ratio) |
| B5 | 2.36 R (bound/input frequency ratio) |
| B6 | 3.42 R (bound/input frequency ratio) |
| B7 | 7.71 R (bound/input frequency ratio) |
| B8 | 4.88 R (bound/input frequency ratio) |
| B9 | 8.37 R (bound/input frequency ratio) |
